Measurements: PubChem BioAssay AID1159580 (chemical genetic matrix, 2015)
The whole screen tested about 5,500 compounds, of which about 2,000 (36%) were called active. About 18% were inconclusive and are not listed. Cut-off read from the data, not from the text of the source: active = normalized growth mostly below about 0.91 (no sharp cut-off); inconclusive = no clear call, values can overlap the other calls; inactive = mostly above about 0.92. This is one part of the list.

Experiment: chemical genetic growth profiling, strain panel (AID 1159580);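 note: tested at 20 µM; growth read once vehicle control cultures reached saturation at 30 °C; 1 = growth at the plate median or of vehicle wells; lower values mean less growth of the strain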
Conditions: S. cerevisiae deletion strains, growth OD
[1] = locus YAL021C, strain ccr4, hits give low values
[2] = locus YAL026C, strain drs2, hits give low values
[3] = locus YAL030W, strain snc1, hits give low values
[4] = locus YBL061C, strain skt5, hits give low values
[5] = locus YBR009C, strain hhf1, hits give low values
[6] = locus YBR023C, strain chs3, hits give low values
[7] = locus YBR171W, strain sec66, hits give low values
[8] = locus YBR231C, strain swc5, hits give low values
[9] = locus YBR279W, strain paf1, hits give low values
[10] = locus YCL011C, strain gbp2, hits give low values
[11] = locus YCL016C, strain dcc1, hits give low values
[12] = locus YCL061C, strain MRC1, hits give low values
[13] = locus YCL069W, strain vba3, hits give low values
[14] = locus YCR088W, strain abp1, hits give low values
[15] = locus YDL005C, strain med2, hits give low values
[16] = locus YDL040C, strain nat1, hits give low values
[17] = locus YDR001C, strain nth1, hits give low values
[18] = locus YDR069C, strain doa4, hits give low values
[19] = locus YDR137W, strain rgp1, hits give low values
[20] = locus YDR159W, strain sac3, hits give low values
[21] = locus YDR297W, strain sur2, hits give low values
[22] = locus YDR334W, strain swr1, hits give low values
[23] = locus YDR335W, strain msn5, hits give low values
[24] = locus YDR392W, strain spt3, hits give low values
[25] = locus YEL003W, strain gim4, hits give low values
[26] = locus YEL037C, strain rad23, hits give low values
[27] = locus YEL061C, strain CIN8 (second series), hits give low values
[28] = locus YER015W, strain faa2, hits give low values
[29] = locus YER016W, strain bim1, hits give low values
[30] = locus YER111C, strain swi4, hits give low values
[31] = locus YER155C, strain BEM2 (second series), hits give low values
[32] = locus YFR010W, strain ubp6, hits give low values
[33] = locus YGL167C, strain pmr1, hits give low values
[34] = locus YGL173C, strain kem1, hits give low values
[35] = locus YGL227W, strain vid30, hits give low values
[36] = locus YGL240W, strain doc1, hits give low values
[37] = locus YGL253W, strain hxk2, hits give low values
[38] = locus YHR013C, strain ard1, hits give low values
[39] = locus YHR027C, strain rpn1, hits give low values
[40] = locus YHR142W, strain chs7, hits give low values
[41] = locus YJL092W, strain hpr5, hits give low values
[42] = locus YJL095W, strain BCK1 (second series), hits give low values
[43] = locus YJL115W, strain asf1, hits give low values
[44] = locus YJL129C, strain trk1, hits give low values
[45] = locus YJL154C, strain vps35, hits give low values
[46] = locus YJL164C, strain tpk1, hits give low values
[47] = locus YJL166W, strain qcr8, hits give low values
[48] = locus YJL187C, strain SWE1, hits give low values
[49] = locus YKL160W, strain elf1, hits give low values
[50] = locus YKR026C, strain gcn3, hits give low values
[51] = locus YKR091W, strain srl3, hits give low values
[52] = locus YLL001W, strain dnm1, hits give low values
[53] = locus YLL026W, hits give low values
[54] = locus YLL041C, strain sdh2, hits give low values
[55] = locus YLR027C, strain aat2, hits give low values
[56] = locus YLR221C, strain rsa3, hits give low values
[57] = locus YLR258W, strain gsy2, hits give low values
[58] = locus YLR262C, strain YPT6 (second series), hits give low values
[59] = locus YLR320W, strain mms22, hits give low values
[60] = locus YLR342W, strain FKS1, hits give low values
[61] = locus YLR357W, strain rsc2, hits give low values
[62] = locus YLR370C, strain arc18, hits give low values
[63] = locus YLR384C, strain iki3, hits give low values
[64] = locus YML120C, strain ndi1, hits give low values
[65] = locus YMR058W, strain fet3, hits give low values
[66] = locus YMR125W, strain sto1, hits give low values
[67] = locus YMR129W, hits give low values
[68] = locus YMR205C, strain PFK2, hits give low values
[69] = locus YMR231W, strain pep5, hits give low values
[70] = locus YNL071W, strain lat1, hits give low values
[71] = locus YNL209W, strain ssb2, hits give low values
[72] = locus YNL248C, strain rpa49, hits give low values
[73] = locus YNL322C, strain KRE1 (second series), hits give low values
[74] = locus YNR049C, strain mso1, hits give low values
[75] = locus YOR001W, strain rrp6, hits give low values
[76] = locus YOR070C, strain gyp1, hits give low values
[77] = locus YOR080W, strain dia2, hits give low values
[78] = locus YOR083W, strain WHI5, hits give low values
[79] = locus YOR106W, strain vam3, hits give low values
[80] = locus YOR265W, strain rbl2, hits give low values
[81] = locus YOR270C, strain vph1, hits give low values
[82] = locus YOR290C, strain snf2, hits give low values
[83] = locus YPL051W, strain arl3, hits give low values
[84] = locus YPL078C, strain atp4, hits give low values
[85] = locus YPL106C, strain sse1, hits give low values
[86] = locus YPL240C, strain hsp82, hits give low values
[87] = locus YHR030C, strain SLT2, hits give low values
[88] = locus YHR079C, strain IRE1, hits give low values
[89] = locus YJL095W, strain BCK1, hits give low values
[90] = locus YJR066W, strain TOR1, hits give low values
[91] = locus YLR113W, strain HOG1, hits give low values
[92] = locus YNL183C, strain NPR1, hits give low values
[93] = locus YOR231W, strain MKK1, hits give low values
[94] = locus YPL256C, strain CLN2, hits give low values

Measured: normalized growth

C#CCCCCCCCCCCCc1ccco1
active: [24] 0.603 | [31] 0.849 | [70] 0.877
inactive: [1] 1.02 | [2] 0.98 | [3] 0.997 | [4] 0.999 | [5] 0.954 | [6] 0.994 | [7] 0.997 | [8] 0.995 | [9] 1 | [10] 0.983 | [11] 0.999 | [12] 1 | [13] 0.995 | [14] 0.992 | [15] 0.991 | [16] 0.987 | [17] 0.99 | [18] 0.983 | [19] 0.993 | [20] 0.958 | locus YDR195W, strain ref2 0.99 | [21] 1 | [22] 0.999 | [23] 0.989 | [25] 1.01 | [26] 1.01 | [27] 1 | [28] 0.992 | [29] 0.988 | [30] 0.972 | [32] 0.996 | [33] 0.999 | [34] 0.989 | [35] 0.991 | [36] 0.995 | [37] 0.989 | [38] 0.869 | [39] 1 | [40] 0.971 | [41] 0.989 | [42] 0.997 | [43] 0.987 | [44] 0.968 | [45] 1.01 | [46] 0.973 | [47] 0.947 | [48] 1 | [49] 0.985 | [50] 0.964 | [51] 0.993 | [52] 0.981 | [53] 0.982 | [54] 1 | [55] 0.985 | [56] 0.975 | [57] 0.99 | [58] 0.917 | [59] 0.932 | [60] 0.989 | [61] 0.975 | [62] 0.998 | [63] 0.987 | [64] 1 | [65] 0.987 | [66] 0.958 | [67] 0.998 | [68] 0.938 | [69] 0.993 | [71] 0.998 | [72] 0.982 | [73] 0.983 | [74] 0.996 | [75] 1 | [76] 1.01 | [77] 0.993 | [78] 0.985 | [79] 0.949 | [80] 1 | [81] 0.962 | [82] 0.975 | [83] 0.988 | [84] 0.991 | [85] 1.04 | [86] 1

CCCCCCCCCCCCCc1ccco1
inactive: [1] 1.01 | [2] 0.976 | [3] 0.991 | [4] 0.979 | [6] 0.969 | [7] 0.991 | [8] 0.938 | [9] 0.947 | [10] 0.954 | [11] 0.973 | [12] 0.96 | [13] 0.989 | [14] 0.993 | [15] 0.988 | [16] 0.983 | [17] 0.989 | [18] 0.964 | [19] 0.886 | [20] 0.933 | locus YDR195W, strain ref2 0.973 | [21] 0.989 | [22] 0.987 | [23] 0.987 | [25] 0.953 | [26] 0.983 | [27] 0.976 | [28] 0.989 | [29] 0.978 | [30] 0.966 | [32] 0.96 | [33] 0.979 | [34] 0.968 | [35] 0.971 | [36] 0.936 | [37] 0.98 | [39] 0.992 | [87] 0.951 | [88] 0.937 | [40] 0.922 | [41] 0.988 | [42] 0.939 | [89] 0.977 | [43] 0.99 | [44] 0.925 | [45] 0.991 | [48] 0.978 | [90] 0.944 | [49] 0.931 | [50] 0.966 | [51] 0.989 | [52] 0.976 | [53] 0.949 | [54] 0.99 | [55] 0.939 | [91] 0.939 | [57] 0.94 | [60] 0.986 | [61] 0.99 | [62] 0.989 | [63] 0.983 | [64] 0.959 | [65] 0.925 | [66] 0.934 | [67] 0.985 | [69] 0.985 | [92] 0.908 | [71] 0.993 | [72] 0.999 | [73] 0.995 | [74] 0.989 | [75] 0.974 | [76] 0.944 | [77] 1 | [78] 0.96 | [79] 0.927 | [93] 0.899 | [80] 0.981 | [81] 0.929 | [82] 0.913 | [83] 0.964 | [84] 0.947 | [85] 1.01 | [86] 0.991 | [94] 0.91
active: [5] 0.825 | [24] 0.266 | [31] 0.635 | [38] 0.699 | [46] 0.915 | [47] 0.835 | [56] 0.889 | [58] 0.816 | [59] 0.81 | [68] 0.841 | [70] 0.621

C=CCCCCCCCCCCCc1ccco1
inactive: [1] 0.981 | [3] 0.939 | [7] 0.995 | [15] 0.979 | [16] 0.999 | [17] 1.01 | [18] 0.94 | locus YDR195W, strain ref2 0.939 | [26] 0.995 | [30] 0.975 | [32] 0.921 | [33] 1.01 | [39] 0.937 | [87] 0.87 | [88] 0.858 | [41] 0.933 | [43] 0.984 | [44] 0.877 | [45] 1.01 | [90] 0.925 | [50] 0.986 | [51] 0.996 | [53] 0.935 | [54] 0.968 | [61] 0.967 | [62] 0.966 | [63] 0.967 | [64] 0.934 | [67] 0.976 | [69] 0.997 | [92] 0.869 | [71] 0.945 | [73] 0.976 | [74] 0.994 | [75] 0.954 | [77] 0.99 | [80] 0.976 | [82] 0.909 | [85] 0.96 | [94] 0.856
active: [2] 0.869 | [4] 0.896 | [5] 0.659 | [6] 0.905 | [8] 0.873 | [9] 0.873 | [10] 0.803 | [11] 0.861 | [13] 0.848 | [14] 0.916 | [19] 0.629 | [20] 0.854 | [21] 0.878 | [23] 0.84 | [24] 0.0917 | [25] 0.884 | [27] 0.52 | [28] 0.913 | [29] 0.814 | [31] 0.309 | [34] 0.868 | [35] 0.766 | [36] 0.869 | [37] 0.82 | [38] 0.613 | [40] 0.53 | [42] 0.587 | [89] 0.877 | [46] 0.819 | [47] 0.589 | [49] 0.732 | [52] 0.885 | [55] 0.727 | [91] 0.832 | [56] 0.66 | [57] 0.861 | [58] 0.582 | [59] 0.621 | [60] 0.858 | [65] 0.692 | [66] 0.807 | [68] 0.719 | [70] 0.253 | [72] 0.879 | [76] 0.833 | [78] 0.863 | [79] 0.819 | [93] 0.856 | [81] 0.626 | [83] 0.754 | [84] 0.79 | [86] 0.847
